From PubChem BioAssay (Tox21)
Records with an inconclusive call do not appear. Entries that show only a call come without a potency. The source made the active and inactive calls. Unless noted, the call rests on the fitted dose curve.

How the values were obtained:
[1] = Nuclear factor erythroid 2-related factor 2/antioxidant responsive element (Nrf2/ARE) small molecule agonists: qHTS cell viability counter screen in human keratinocytes (AID 1919968; active means well fitted curve in the direction sought with a large enough effect in the repeat runs; an effect the other way counts as inactive or inconclusive; further: nearly all actives have a fitted effect of over 55% in size; further: potency means the concentration at half of the fitted maximal effect)
Summary of the method: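 CellTiter-Fluor fluorescence, read 1 h after reagent, gave viability in the same wells as the ARE-luciferase assay. KeratinoSens cells (1,500/well) had 23 h compound exposure at 37 C/5% CO2 following 5 h plating.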

[2] = Nuclear factor erythroid 2-related factor 2/antioxidant responsive element (Nrf2/ARE) small molecule agonists: luciferase reporter gene qHTS assay in human keratinocytes (AID 1919969); further: nearly all actives have a fitted effect of over 35% in size; further: potency means the concentration at half of the fitted maximal effect
[3] = target: Gonadotropin-releasing hormone receptor (Homo sapiens) (UniProt P30968); test: Human gonadotropin-releasing hormone receptor (GnRHR) small molecule agonists, calcium flux assay in GnRHR-HEK293 cells (AID 1920063); further: nearly all actives have a fitted effect of over 35% in size; further: potency means the concentration at half of the fitted maximal effect
Summary of the method: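 Agonist mode: compounds at 15 concentrations, in triplicate, went onto calcium dye-loaded GnRHR-HEK293 cells. Intracellular calcium was then followed as 480/540 nm fluorescence at 1 s intervals over 3 min.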

[4] = target: KiSS-1 receptor (Homo sapiens) (UniProt Q969F8); test: Human kisspeptin (KISS1R) small molecule agonists, calcium flux assay in KISS1R-HEK293 cells (AID 1920064; active means well fitted curve in the direction sought with a large enough effect in the repeat runs; an effect the other way counts as inactive or inconclusive; further: potency means the concentration at half of the fitted maximal effect)
Summary of the method: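 Agonist mode: intracellular calcium rise tracked at 1 s intervals over 3 min (480/540 nm) immediately after compound addition to dye-loaded KISS1R-HEK293 stable cells. Each compound tested at 15 concentrations in triplicate.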

[5] = G protein-coupled receptor (GPCR) small molecule agonists, calcium flux assay: HEK293 wild type cell line counter screen (AID 1920065); further: potency means the concentration at half of the fitted maximal effect
Summary of the method: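 Calcium flux counter screen: compound added in agonist mode at 15 concentrations in triplicate to dye-loaded parental HEK293 cells. Fluorescence (480/540) read kinetically for 3 min; ATP served as positive control.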

[6] = p53 small molecule agonists, cell-based qHTS assay with human liver microsomes (AID 1963577); further: potency means the concentration at half of the fitted maximal effect
Summary of the method: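 p53RE-bla cells, 4,000/well, compound added after 5 h, with human liver microsomes 0.5 mg/mL and NADPH 0.5 mg/mL final; 16 h at 37 C, then LiveBLAzer 2 h RT, fluorescence.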

[7] = p53 small molecule agonists, cell-based qHTS assay with rat liver microsomes (AID 1963578)
Summary of the method: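 p53RE-bla cells, 4,000/well, pre-incubated 5 h, then given compounds plus rat liver microsomes (0.5 mg/mL final) and NADPH (0.5 mg/mL final). Incubation 16 h at 37 C; beta-lactamase reporter read by LiveBLAzer fluorescence after 2 h at room temperature.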

[8] = p53 small molecule agonists, cell-based qHTS assay with human liver microsomes: qHTS cell viability counter screen (AID 1963579); further: nearly all actives have a fitted effect of over 45% in size; further: potency means the concentration at half of the fitted maximal effect
Summary of the method: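 p53RE-bla cells, 4,000/well, dosed 5 hours after plating, with human liver microsomes (0.5 mg/mL final) plus NADPH (0.5 mg/mL final), 16 hours at 37 C. Viability read as CellTiter-Glo luminescence after 30 min at room temperature.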

[9] = target: 5-hydroxytryptamine receptor 2A (Homo sapiens) (UniProt P28223); test: 5-hydroxytryptamine receptor 2A (HTR2A) small molecule antagonists, cell-based qHTS assay (AID 1963586); further: nearly all actives have a fitted effect of over 45% in size; further: potency means the concentration at half of the fitted maximal effect
Summary of the method: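 CHO cells stably expressing human HTR2A were plated for 18 h at 37 C, then loaded with calcium dye for 1 h. Compounds were preincubated 5 min at room temperature before DOI (4 nM solution) was added. Kinetic fluorescence was read for 3 min.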

[10] = target: 5-hydroxytryptamine receptor 2A (Homo sapiens) (UniProt P28223); test: 5-hydroxytryptamine receptor 2A (HTR2A) small molecule agonists, cell-based qHTS assay (AID 1963587); further: nearly all actives have a fitted effect of over 30% in size; further: potency means the concentration at half of the fitted maximal effect
Summary of the method: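 CHO cells stably expressing human HTR2A, plated 18 h, loaded with calcium dye 1 h at 37 C. Agonist mode: compounds added and intracellular calcium fluorescence recorded kinetically for 2 min at 1 sec intervals.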

[11] = target: Muscarinic acetylcholine receptor M1 (Homo sapiens) (UniProt P11229); test: Cholinergic receptor muscarinic 1 (CHRM1) small molecule antagonists, cell-based qHTS assay (AID 1963588); further: nearly all actives have a fitted effect of over 40% in size; further: potency means the concentration at half of the fitted maximal effect
Summary of the method: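 Compounds were tested at 15 concentrations in three independent runs. Dye-loaded CHRM1-CHO cells were exposed 5 min at room temperature before stimulation by acetylcholine added at 50nM. Intracellular calcium was read kinetically on FDSS for 3 min.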

[12] = target: Muscarinic acetylcholine receptor M1 (Homo sapiens) (UniProt P11229); test: Cholinergic receptor muscarinic 1 (CHRM1) small molecule agonists, cell-based qHTS assay (AID 1963589); further: nearly all actives have a fitted effect of over 35% in size; further: potency means the concentration at half of the fitted maximal effect
Summary of the method: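 Agonist-mode calcium-flux screen: compounds at 15 concentrations, three independent runs, were pin-transferred onto dye-loaded human CHRM1-CHO cells. Fluorescence was then recorded kinetically every second over minutes.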

[13] = cAMP Responsive Elements (CRE) small molecule agonists, cell-based qHTS assay (AID 1963590)
Summary of the method: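 Agonist mode: compound added to CRE-bla HEK 293T cells (2,000/well, 18 h after plating) for 3 h at 37 C/5% CO2. Reporter activity detected via FRET beta-lactamase substrate, 2 h room-temperature loading.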

[14] = cAMP Responsive Elements (CRE) small molecule antagonists, cell-based qHTS assay (AID 1963591; active means well fitted inhibition curve with a large enough effect in the signal ratio in the repeat runs, not every such curve was filed as active; the % refers to the signal ratio; further: potency means the concentration at half of the fitted maximal effect)
Summary of the method: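 Antagonist mode: compounds are added alongside the adenylyl cyclase activator NKH477 (0.25 uM final) to CRE-bla HEK293T cells for 3 h. LiveBLAzer FRET substrate, 2 h at room temperature, reports bla expression.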

[15] = target: Beta-2 adrenergic receptor (Homo sapiens) (UniProt P07550); test: Adrenergic beta2 receptor (ADRB2) small molecule antagonists, cell-based qHTS assay (AID 1963592); further: nearly all actives have a fitted effect of over 50% in size; further: potency means the concentration at half of the fitted maximal effect
Summary of the method: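 Assay format: CHO-ADRB2 cells, 18-20hr seeding at 37C/5% CO2, then compound plus 1nM isoproterenol agonist mix for 0.5hr RT. Homogeneous time-resolved fluorescence cAMP detection after 1hr, expressed as 665/615 nm ratio.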

[16] = target: D(2) dopamine receptor (Homo sapiens) (UniProt P14416); test: Dopamine D2 receptor (DRD2) small molecule agonists, cell-based qHTS assay (AID 1963594); further: nearly all actives have a fitted effect of over 35% in size
Summary of the method: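 HEK293 cells stably expressing human DRD2, pre-treated with PDE inhibitor Ro20-1724 (0.1 mM final) and compound 10 min at room temperature, then stimulated with NKH477 (200nM […]) for 30 min. cAMP read by HTRF (665/620 nm).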

[17] = target: D(2) dopamine receptor (Homo sapiens) (UniProt P14416); test: Dopamine D2 receptor (DRD2) small molecule antagonists, cell-based qHTS assay (AID 1963595; active means well fitted inhibition curve with a large enough effect in the signal ratio in the repeat runs, with a control signal flat; the % refers to the signal ratio; further: potency means the concentration at half of the fitted maximal effect)
Summary of the method: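 Cells were plated and grown for 24 h at 37 °C. Ro20-1724 (0.1 mM final) went in first, then compound for 10 min. NKH477 (200 nM) with quinpirole (12 nM) followed for 30 min at RT, then HTRF detection reagents for 1 h.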

[18] = p53 small molecule agonists, cell-based qHTS assay: qHTS cell viability counter screen (AID 1963581); further: nearly all actives have a fitted effect of over 45% in size; further: potency means the concentration at half of the fitted maximal effect
Summary of the method: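 Counter screen read by CellTiter-Glo luminescence (ATP content, 30 min at room temperature), run in the same wells as the beta-lactamase reporter read. HCT-116 p53RE-bla cells saw compounds for 16 h at 37 C.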

[19] = p53 small molecule agonists, cell-based qHTS assay (AID 1963582; active means well fitted activation curve with a large enough effect in the signal ratio in the repeat runs, not every such curve was filed as active; the % refers to the signal ratio)
Summary of the method: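 Read-out is beta-lactamase FRET fluorescence after 2 h at room temperature with LiveBLAzer B/G substrate. p53 response element-bla cells were treated 16 h at 37 C with compounds in DMSO, added 5 h after seeding.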

[20] = p53 small molecule agonists, cell-based qHTS assay with rat liver microsomes: qHTS cell viability counter screen (AID 1963580); further: nearly all actives have a fitted effect of over 45% in size; further: potency means the concentration at half of the fitted maximal effect
Summary of the method: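 After the beta-lactamase ratio was read, CellTiter-Glo was added to the same wells and luminescence measured at 30 min; cells had been treated 16 h at 37 C with compounds, rat liver microsomes and NADPH (0.5 mg/mL final each).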

Sequence of Muscarinic acetylcholine receptor M1 (Homo sapiens) (P11229 whole entry, looked up): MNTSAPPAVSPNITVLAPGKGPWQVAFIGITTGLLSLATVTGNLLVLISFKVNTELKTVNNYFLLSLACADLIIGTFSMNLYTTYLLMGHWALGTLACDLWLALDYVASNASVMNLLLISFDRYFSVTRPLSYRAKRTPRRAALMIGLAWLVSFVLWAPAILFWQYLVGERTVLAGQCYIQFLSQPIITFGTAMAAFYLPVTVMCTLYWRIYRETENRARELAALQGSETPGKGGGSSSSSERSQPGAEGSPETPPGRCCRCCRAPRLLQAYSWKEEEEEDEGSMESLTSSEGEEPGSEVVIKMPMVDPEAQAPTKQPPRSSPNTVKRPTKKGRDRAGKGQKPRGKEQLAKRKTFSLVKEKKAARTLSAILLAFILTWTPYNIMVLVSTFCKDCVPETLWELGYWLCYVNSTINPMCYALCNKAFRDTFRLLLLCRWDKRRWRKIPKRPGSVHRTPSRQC
Sequence of KiSS-1 receptor (Homo sapiens) (Q969F8 whole entry, looked up): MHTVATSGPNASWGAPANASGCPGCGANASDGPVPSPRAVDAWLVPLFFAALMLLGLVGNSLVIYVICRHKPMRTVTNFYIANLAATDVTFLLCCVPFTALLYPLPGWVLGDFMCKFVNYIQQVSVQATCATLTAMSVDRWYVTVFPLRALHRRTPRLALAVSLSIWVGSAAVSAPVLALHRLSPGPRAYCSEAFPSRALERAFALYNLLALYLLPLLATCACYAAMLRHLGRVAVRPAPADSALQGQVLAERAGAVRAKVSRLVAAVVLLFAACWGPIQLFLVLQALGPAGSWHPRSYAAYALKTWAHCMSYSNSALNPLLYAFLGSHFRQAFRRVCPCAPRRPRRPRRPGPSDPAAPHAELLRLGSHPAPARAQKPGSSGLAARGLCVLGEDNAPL
Sequence of Beta-2 adrenergic receptor (Homo sapiens) (P07550 whole entry, looked up): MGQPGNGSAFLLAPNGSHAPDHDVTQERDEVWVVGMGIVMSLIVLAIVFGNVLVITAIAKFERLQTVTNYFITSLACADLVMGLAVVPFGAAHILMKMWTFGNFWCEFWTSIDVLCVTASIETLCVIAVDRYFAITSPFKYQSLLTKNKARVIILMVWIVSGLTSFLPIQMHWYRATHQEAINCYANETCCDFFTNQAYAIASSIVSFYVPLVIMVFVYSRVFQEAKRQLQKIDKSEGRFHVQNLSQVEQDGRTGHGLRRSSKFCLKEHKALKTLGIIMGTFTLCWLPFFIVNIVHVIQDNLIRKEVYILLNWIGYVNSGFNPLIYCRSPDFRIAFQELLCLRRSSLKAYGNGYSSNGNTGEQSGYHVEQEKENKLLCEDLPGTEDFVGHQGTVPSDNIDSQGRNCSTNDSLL
Sequence of Gonadotropin-releasing hormone receptor (Homo sapiens) (P30968 whole entry, looked up): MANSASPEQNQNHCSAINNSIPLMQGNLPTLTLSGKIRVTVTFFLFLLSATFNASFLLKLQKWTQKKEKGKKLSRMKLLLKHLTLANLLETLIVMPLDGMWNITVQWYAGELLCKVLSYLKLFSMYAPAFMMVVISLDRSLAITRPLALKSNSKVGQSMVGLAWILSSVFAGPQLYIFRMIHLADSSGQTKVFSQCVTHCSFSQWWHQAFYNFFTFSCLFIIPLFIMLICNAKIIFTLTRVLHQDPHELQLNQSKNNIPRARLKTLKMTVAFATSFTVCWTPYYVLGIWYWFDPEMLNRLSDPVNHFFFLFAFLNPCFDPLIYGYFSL
Sequence of D(2) dopamine receptor (Homo sapiens) (P14416 whole entry, looked up): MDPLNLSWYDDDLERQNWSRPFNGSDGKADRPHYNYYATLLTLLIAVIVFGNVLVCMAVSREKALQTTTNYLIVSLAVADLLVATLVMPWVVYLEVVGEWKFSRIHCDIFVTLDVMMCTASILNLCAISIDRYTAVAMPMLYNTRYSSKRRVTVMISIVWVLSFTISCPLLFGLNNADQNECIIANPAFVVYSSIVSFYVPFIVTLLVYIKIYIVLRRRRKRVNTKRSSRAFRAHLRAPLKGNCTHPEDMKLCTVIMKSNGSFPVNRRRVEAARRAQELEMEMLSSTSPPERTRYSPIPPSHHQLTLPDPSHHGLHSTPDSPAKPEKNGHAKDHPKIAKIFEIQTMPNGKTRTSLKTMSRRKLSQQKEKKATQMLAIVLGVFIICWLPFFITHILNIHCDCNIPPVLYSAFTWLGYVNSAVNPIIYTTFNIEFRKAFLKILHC
Sequence of 5-hydroxytryptamine receptor 2A (Homo sapiens) (P28223 whole entry, looked up): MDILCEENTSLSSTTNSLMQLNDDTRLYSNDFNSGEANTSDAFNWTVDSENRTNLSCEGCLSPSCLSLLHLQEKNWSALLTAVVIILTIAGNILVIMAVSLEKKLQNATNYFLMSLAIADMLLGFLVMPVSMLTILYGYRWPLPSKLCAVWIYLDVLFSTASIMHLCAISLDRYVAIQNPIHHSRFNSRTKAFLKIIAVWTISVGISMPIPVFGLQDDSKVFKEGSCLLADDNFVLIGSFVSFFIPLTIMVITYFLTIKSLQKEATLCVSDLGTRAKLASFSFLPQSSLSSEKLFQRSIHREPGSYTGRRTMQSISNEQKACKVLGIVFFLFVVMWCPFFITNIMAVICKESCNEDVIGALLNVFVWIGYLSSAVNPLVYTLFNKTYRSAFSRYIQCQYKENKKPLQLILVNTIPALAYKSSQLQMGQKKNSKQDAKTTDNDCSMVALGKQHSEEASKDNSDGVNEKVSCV

Row | Structure (SMILES) | Potency [1] | Potency [2] | Potency [3] | Potency [4] | Potency [5] | Potency [6] | Potency [7] | Potency [8] | Potency [9] | Potency [10] | Potency [11] | Potency [12] | Potency [13] | Potency [14] | Potency [15] | Potency [16] | Potency [17] | Potency [18] | Potency [19] | Potency [20]
1 | O=c1[nH]oc2c1CCNC2 | inactive | inactive | inactive | inactive | inactive | inactive | inactive | inactive | inactive | inactive | inactive | inactive | inactive | inactive | inactive | inactive | inactive |  |  | 
2 | N#Cc1c(Cl)cccc1Cl | inactive | inactive | inactive | inactive | inactive | inactive | inactive | inactive |  | inactive |  | inactive | inactive | inactive | inactive | inactive | inactive | inactive | inactive | 
3 | CC(C)OC(=O)C(O)(c1ccc(Cl)cc1)c1ccc(Cl)cc1 | 30.6 µM (active) | inactive | inactive | inactive | inactive | inactive | inactive | 40.8 µM (active) | inactive | inactive | 13.3 µM (active) |  |  |  |  |  |  |  |  | 
4 | Oc1cccc(-c2ccccc2)c1 | inactive | inactive | inactive | inactive | inactive | inactive | inactive | inactive | inactive | inactive | inactive | inactive | inactive | inactive | inactive | inactive | inactive | inactive | inactive | 
5 | O=C(OC1CCCCC1)c1ccccc1C(=O)OC1CCCCC1 | inactive | inactive | inactive | inactive | inactive | inactive | inactive |  | inactive | inactive | inactive | inactive |  | inactive | inactive | inactive |  | inactive |  | inactive
6 | CCCCc1c(C)nc(NCC)nc1OS(=O)(=O)N(C)C | inactive | inactive | inactive | inactive | inactive | inactive | inactive | inactive | inactive | inactive |  | inactive |  |  | inactive |  | inactive | inactive |  | 
7 | CCOC(=O)COc1cc(-c2nn(C)c(OC(F)F)c2Cl)c(F)cc1Cl | inactive | inactive | inactive | inactive | inactive | inactive | inactive | inactive | inactive | inactive |  | inactive |  |  | inactive |  | inactive |  |  | inactive
8 | O=C1c2ccccc2C(=O)C1C(=O)C(c1ccccc1)c1ccc(Cl)cc1 (stereo unspecified) | 15.4 µM (active) | inactive | 17.4 µM (active) | inactive | inactive | inactive | inactive |  | 4.21 µM (active) | 49 µM (active) |  |  |  | inactive | inactive |  | inactive |  | inactive | inactive
9 | C=C(C)C(=O)[O][Sn]([CH2]CCC)([CH2]CCC)[CH2]CCC | 0.306 µM (active) | 0.433 µM (active) | 15.5 µM (active) | 11 µM (active) | 34.7 µM (active) | inactive |  | 14.5 µM (active) | 1.88 µM (active) | 9.77 µM (active) |  | 9.77 µM (active) |  |  | 1.09 µM (active) |  | 2.43 µM (active) | 3.63 µM (active) |  | 3.24 µM (active)
10 | ClC(Cl)C(Cl)Cl | inactive | inactive | inactive | inactive | inactive | inactive |  | inactive | inactive | inactive | inactive | inactive | inactive |  | inactive | inactive |  | inactive | inactive | inactive
11 | COc1cc(CC(C)N)c(OC)cc1Br (stereo unspecified) | inactive | inactive | inactive | inactive | inactive | inactive | inactive |  | inactive |  | 17.3 µM (active) | inactive | inactive |  |  |  | inactive | inactive | inactive | 
12 | O=C(NC(=O)c1c(F)cccc1F)Nc1cc(Cl)c(F)c(Cl)c1F | inactive | inactive | inactive | inactive | inactive | inactive |  | inactive | inactive | inactive | inactive | inactive | inactive |  | inactive | inactive | inactive | inactive | inactive | inactive
13 | COP(=O)(OC)Oc1ccc([N+](=O)[O-])cc1 | inactive | inactive | inactive | inactive | inactive | 3.24 µM (active) |  | inactive | inactive | inactive | inactive | inactive | inactive | inactive |  | inactive | inactive | inactive | inactive | inactive
14 | CNC(C)Cc1ccccc1OC (stereo unspecified) | inactive | inactive | inactive | inactive | inactive | inactive |  | inactive |  | 0.848 µM (active) | inactive | inactive | inactive | inactive | inactive | inactive | inactive | inactive | inactive | inactive
15 | O=C(Nc1ccc2[nH]ccc2c1)c1cc2cc(F)ccc2n1Cc1cccc(F)c1 | 24.3 µM (active) | inactive | inactive | inactive | inactive | inactive | inactive |  | inactive | inactive |  | inactive | inactive | 61.1 µM (active) | inactive | inactive | inactive |  |  | inactive
16 | CCO[C@H]1O[C@@H]2OC3(C)CC[C@H]4[C@H](C)CC[C@@H]([C@H]1C)[C@@]24OO3 | inactive | inactive | inactive | inactive | inactive | inactive |  | inactive | inactive |  | inactive | inactive |  |  | inactive | inactive | inactive | inactive | inactive | inactive
17 | C/C(=C\c1ccccc1)[N+](=O)[O-] | 30.6 µM (active) | 15.4 µM (active) | inactive | inactive | inactive | inactive |  | inactive | inactive | inactive | inactive | inactive |  | inactive | inactive | inactive | inactive | inactive | inactive | 36.3 µM (active)
